From PubChem BioAssay AID1159580 (chemical genetic matrix, 2015)
Screen size: about 5,500 compounds; about 2,000 (36%) were called active. Roughly 18% stayed inconclusive and do not appear here. Rule as the data show it: active = normalized growth mostly below about 0.91 (no sharp cut-off); inconclusive = no clear call, values can overlap the other calls; inactive = mostly above about 0.92. Some of the results follow.

Assay: chemical genetic growth profiling, strain panel (AID 1159580);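 also: tested at 20 µM; growth read once vehicle control cultures reached saturation at 30 °C; 1 = growth at the plate median or of vehicle wells; lower values mean less growth of the strain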
Conditions: S. cerevisiae deletion strains, growth OD
[1] = locus YAL013W, strain DEP1, active compounds read low
[2] = locus YCL061C, strain MRC1, active compounds read low
[3] = locus YDR150W, strain NUM1, active compounds read low
[4] = locus YGR078C, strain PAC10, active compounds read low
[5] = locus YGR229C, strain SMI1, active compounds read low
[6] = locus YHR030C, strain SLT2, active compounds read low
[7] = locus YNL153C, strain GIM3, active compounds read low

Measured: normalized growth

COc1ccccc1NC(=O)N1CCCN(C(=O)c2cccs2)CC1
inactive: [1] 1.01 | locus YBR229C, strain ROT2, active compounds read low 1.02 | [2] 1.02 | locus YDL101C, strain DUN1, active compounds read low 1.03 | locus YDL134C, strain PPH21, active compounds read low 1.01 | [3] 1.05 | locus YEL061C, strain CIN8, active compounds read low 0.994 | [4] 1.01 | [5] 1.01 | [6] 1.03 | locus YHR087W, strain rtc3, active compounds read low 0.986 | locus YJR043C, strain POL32, active compounds read low 1.02 | locus YJR075W, strain HOC1, active compounds read low 1.02 | locus YKL190W, strain CNB1, active compounds read low 1.01 | locus YLR039C, strain RIC1, active compounds read low 1.05 | locus YLR058C, strain SHM2 (second series), active compounds read low 1 | locus YLR085C, strain ARP6, active compounds read low 1.03 | locus YLR262C, strain YPT6, active compounds read low 1.02 | locus YML094W, strain GIM5, active compounds read low 1.02 | locus YMR219W, strain ESC1, active compounds read low 1.01 | locus YMR263W, strain SAP30, active compounds read low 1.04 | [7] 1.01 | locus YNL298W, strain CLA4 (second series), active compounds read low 1.04 | locus YNL322C, strain KRE1, active compounds read low 1.01 | locus YNR030W, strain Alg12, active compounds read low 1.02 | locus YPL055C, strain LGE1, active compounds read low 1.01 | locus YPL241C, strain CIN2, active compounds read low 1.05 | locus YPR135W, strain CTF4, active compounds read low 1.04

OC1CCCCC1N1CCC(c2ccccc2)CC1 (stereo not drawn)
inactive: [1] 0.998 | locus YAL021C, strain ccr4, active compounds read low 0.998 | locus YAL026C, strain drs2, active compounds read low 0.994 | locus YAL030W, strain snc1, active compounds read low 0.992 | locus YAL040C, strain CLN3, active compounds read low 0.998 | locus YBL061C, strain skt5, active compounds read low 0.994 | locus YBR009C, strain hhf1, active compounds read low 0.957 | locus YBR023C, strain chs3, active compounds read low 0.999 | locus YBR171W, strain sec66, active compounds read low 0.99 | locus YBR231C, strain swc5, active compounds read low 0.993 | locus YBR279W, strain paf1, active compounds read low 0.999 | locus YCL011C, strain gbp2, active compounds read low 0.996 | locus YCL016C, strain dcc1, active compounds read low 0.989 | locus YCL061C, strain MRC1 (second series), active compounds read low 1.01 | [2] 0.993 | locus YCL069W, strain vba3, active compounds read low 0.989 | locus YCR088W, strain abp1, active compounds read low 0.983 | locus YDL005C, strain med2, active compounds read low 0.992 | locus YDL040C, strain nat1, active compounds read low 0.993 | locus YDR001C, strain nth1, active compounds read low 0.984 | locus YDR069C, strain doa4, active compounds read low 0.998 | locus YDR137W, strain rgp1, active compounds read low 0.945 | [3] 1 | locus YDR159W, strain sac3, active compounds read low 0.997 | locus YDR195W, strain ref2 0.941 | locus YDR297W, strain sur2, active compounds read low 0.995 | locus YDR334W, strain swr1, active compounds read low 0.996 | locus YDR335W, strain msn5, active compounds read low 0.997 | locus YDR363W, strain ESC2, active compounds read low 1.01 | locus YDR392W, strain spt3, active compounds read low 0.902 | locus YEL003W, strain gim4, active compounds read low 0.994 | locus YEL037C, strain rad23, active compounds read low 0.99 | locus YEL061C, strain CIN8 (second series), active compounds read low 0.989 | locus YER002W, strain NOP16, active compounds read low 0.992 | locus YER015W, strain faa2, active compounds read low 0.992 | locus YER016W, strain bim1, active compounds read low 0.993 | locus YER111C, strain swi4, active compounds read low 0.978 | locus YER155C, strain BEM2 (second series), active compounds read low 0.96 | locus YFR010W, strain ubp6, active compounds read low 0.988 | locus YGL167C, strain pmr1, active compounds read low 0.986 | locus YGL173C, strain kem1, active compounds read low 0.994 | locus YGL227W, strain vid30, active compounds read low 0.988 | locus YGL240W, strain doc1, active compounds read low 1.01 | locus YGL253W, strain hxk2, active compounds read low 0.996 | [4] 1.01 | [5] 1.01 | locus YHR013C, strain ard1, active compounds read low 0.941 | locus YHR027C, strain rpn1, active compounds read low 0.988 | [6] 0.979 | locus YHR079C, strain IRE1, active compounds read low 0.983 | locus YHR142W, strain chs7, active compounds read low 1.01 | locus YJL092W, strain hpr5, active compounds read low 0.989 | locus YJL095W, strain BCK1 (second series), active compounds read low 0.993 | locus YJL095W, strain BCK1, active compounds read low 0.984 | locus YJL115W, strain asf1, active compounds read low 0.991 | locus YJL129C, strain trk1, active compounds read low 1.02 | locus YJL154C, strain vps35, active compounds read low 0.987 | locus YJL164C, strain tpk1, active compounds read low 1 | locus YJL166W, strain qcr8, active compounds read low 1 | locus YJL187C, strain SWE1, active compounds read low 0.996 | locus YJR066W, strain TOR1, active compounds read low 0.934 | locus YKL160W, strain elf1, active compounds read low 1.02 | locus YKR026C, strain gcn3, active compounds read low 0.975 | locus YKR091W, strain srl3, active compounds read low 0.983 | locus YLL001W, strain dnm1, active compounds read low 0.981 | locus YLL026W, active compounds read low 0.995 | locus YLL041C, strain sdh2, active compounds read low 0.99 | locus YLR027C, strain aat2, active compounds read low 0.992 | locus YLR113W, strain HOG1, active compounds read low 0.999 | locus YLR221C, strain rsa3, active compounds read low 1.01 | locus YLR258W, strain gsy2, active compounds read low 0.984 | locus YLR262C, strain YPT6 (second series), active compounds read low 0.945 | locus YLR320W, strain mms22, active compounds read low 0.998 | locus YLR342W, strain FKS1, active compounds read low 0.981 | locus YLR357W, strain rsc2, active compounds read low 0.979 | locus YLR370C, strain arc18, active compounds read low 0.992 | locus YLR384C, strain iki3, active compounds read low 0.983 | locus YML120C, strain ndi1, active compounds read low 1.02 | locus YMR058W, strain fet3, active compounds read low 0.999 | locus YMR125W, strain sto1, active compounds read low 0.988 | locus YMR129W, active compounds read low 0.985 | locus YMR205C, strain PFK2, active compounds read low 0.953 | locus YMR231W, strain pep5, active compounds read low 0.988 | locus YMR307W, strain GAS1, active compounds read low 0.991 | locus YNL071W, strain lat1, active compounds read low 0.999 | locus YNL128W, strain TEP1, active compounds read low 0.978 | [7] 0.997 | locus YNL175C, strain NOP13, active compounds read low 0.994 | locus YNL183C, strain NPR1, active compounds read low 0.937 | locus YNL197C, strain WHI3, active compounds read low 0.993 | locus YNL209W, strain ssb2, active compounds read low 0.993 | locus YNL224C, strain SQS1, active compounds read low 0.997 | locus YNL248C, strain rpa49, active compounds read low 1.02 | locus YNL322C, strain KRE1 (second series), active compounds read low 0.992 | locus YNR049C, strain mso1, active compounds read low 0.989 | locus YOR001W, strain rrp6, active compounds read low 1.01 | locus YOR070C, strain gyp1, active compounds read low 0.992 | locus YOR080W, strain dia2, active compounds read low 0.988 | locus YOR083W, strain WHI5 (second series), active compounds read low 1 | locus YOR083W, strain WHI5, active compounds read low 1.02 | locus YOR106W, strain vam3, active compounds read low 1.02 | locus YOR231W, strain MKK1, active compounds read low 0.986 | locus YOR265W, strain rbl2, active compounds read low 0.993 | locus YOR270C, strain vph1, active compounds read low 1 | locus YOR290C, strain snf2, active compounds read low 0.911 | locus YPL051W, strain arl3, active compounds read low 0.999 | locus YPL078C, strain atp4, active compounds read low 1.01 | locus YPL106C, strain sse1, active compounds read low 0.98 | locus YPL240C, strain hsp82, active compounds read low 1 | locus YPL256C, strain CLN2, active compounds read low 1
